# High-throughput results as filed in PubChem BioAssay.
# An excerpt weighted towards active compounds, which were near 1.5% of everything screened.
# F-actin modifier: modifiers of F-actin cytoskeleton organization, primary screen, imaging, HUVEC, phalloidin staining, high-content imaging; HUVEC TNFa F-actin phalloidin imaging; actives 0.18% (n = 91,000); inhibition, % at 2 µM;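 active = inhibition above the batch mean plus 3 SD and confirmed as a hit by visual image inspection, cut at about 30% in these data, passing the limit was not always enough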
# MRP resist rev: reversal of MRP1-mediated doxorubicin resistance, primary screen, H69AR cells, doxorubicin co-treatment; H69AR cells + 2 uM doxorubicin, CellTiter-Glo, 72 h; differential viability (reversal), % at 10 µM; actives 0.04% (n = 85,000);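 active = viability drop by adding the cancer drug above about 55%, with treated viability meeting a 40% cutoff, limit read from the data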;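 note: larger differential means the compound sensitizes cells more to doxorubicin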
# VCAM1 TNFa inh: inhibitors of TNFa-induced VCAM1 expression, primary screen, imaging, HUVEC, TNFa stimulus, immunofluorescence. HUVEC TNFa-induced VCAM-1 immunofluorescence, high-content imaging. inhibition, % at 2 µM. actives 0.48% (n = 95,000). AID 802, 2007;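 active = inhibition above the batch mean plus 3 SD, with images confirmed as a hit by eye, cut at about 37% in these data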
# E-sel TNF inh: E-selectin induction blockers in HUVEC – imaging, immunofluorescence, high content, primary screen; HUVEC TNFa-induced E-selectin immunofluorescence; inhibition, % at 2 µM; actives 0.71% (n = 120,000); AID 1246, 2008;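 active = inhibition above the batch mean plus 3 SD, and confirmed as a hit on visual image review, cut at about 43% in these data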
# MRP-1 activ: H69AR viability gain despite doxorubicin, primary screen, MRP-1 activator project, H69AR cells, CellTiter-Glo. viability rescue. viability increase, % at 10 µM. actives 0.61% (n = 140,000);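 active = viability gain under doxorubicin at or above a set limit, the compound median plus 3 SD, cut at about 4.7% in these data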;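 note: MRP-1 overexpressing cells given doxorubicin 25 µM after compound pretreatment; 18-22 h compound pretreatment then 72 h with doxorubicin before readout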
# Numbers stand for hits; 0 = inactive; ? = inconclusive; - = no result given.
SMILES,F-actin modifier,MRP resist rev,VCAM1 TNFa inh,E-sel TNF inh,MRP-1 activ
O=C(Cn1cccc1C(=O)c1ccccc1)NCCN1CCOCC1,?,0,82,0,0
CCCN(C(=O)c1cccs1)c1nnc(-c2ccncc2)s1,0,0,0,-,0
O=c1[nH]c(C2CCCN(S(=O)(=O)c3ccccc3)C2)nc2c1nnn2Cc1ccccc1 (stereo not given),0,0,0,0,5.3
CSc1ncccc1C(=O)Nc1nc2ccc(Oc3ccccc3)cc2s1,-,-,-,-,4.8
NC(=O)c1ccc(-c2ccc(Br)cc2)o1,0,0,0,43,0
CC(C)(C)NC(=O)CSc1nsc(SCC(=O)NC(C)(C)C)c1C#N,0,0,72,-,0
CCOC(=O)c1ccc(NC(=O)CC2C(=O)N(c3cccc(OC)c3)C(=O)N2CCOC)cc1 (stereo not given),0,0,0,0,0
COc1ccc(S(=O)(=O)NCc2csc(-c3cccnc3)n2)cc1,0,0,0,70,0
Cc1ccc(-c2cc(C(F)(F)F)n3nc(C(=O)NCCCn4ccnc4)cc3n2)cc1C,0,-,0,0,0
COc1ccc(N2C(=O)CC(NC3CCCCNC3=O)C2=O)cc1 (stereo not given),35,0,0,0,0
COc1ccc(C(=O)Nc2ccccc2Cc2ccccc2)c(OC)c1,-,-,-,-,5.3
Cc1c(Nc2cc(Cl)c3nonc3c2[N+](=O)[O-])c(=O)n(-c2ccccc2)n1C,-,-,-,100,-
COC(=O)/C=C/S(=O)(=O)c1ccc(NC(C)=O)cc1,0,0,0,92,0
O=C(O)CCc1ccc(-c2ccc(Br)cc2)o1,0,0,0,-,0
O=C(N/N=C/c1ccccn1)c1ccc(Br)cc1,-,-,-,0,0
CCCCN(CCCC)c1nc(OC)nc(-n2nnc(C(C)=O)c2C)n1,0,0,0,0,0
COc1ccc(-c2cc(C(=O)Nc3c(C)nn(Cc4ccccc4Cl)c3C)no2)cc1OC,0,0,0,-,0
NCCN1CCN(CCN)CC1,0,0,94,0,0
COc1ccc(C(=O)NCC(C)C)c(OC)c1,0,0,0,91,0
OCCN1CCOCCN(CCO)CCN(CCO)CC1,0,0,0,-,0
COC(=O)CCC(=O)Nc1cccc(C(=O)Nc2cccc(Cl)c2)c1,0,-,0,0,0
O=c1[nH]c(C2CCCN(S(=O)(=O)c3ccccc3)C2)nc2c1nnn2Cc1ccccc1F (stereo not given),-,0,-,0,0
C=CCn1c(SCc2cc(C(C)=O)ccc2OCC)nc2ccccc2c1=O,-,-,-,-,0
CCNc1sc(C(=O)c2cccs2)c(N)c1-c1nc2ccccc2s1,0,0,0,-,9.0
CC(C)C(=O)N(Cc1cc2ccccc2[nH]c1=O)C(C)C,0,0,0,0,0
SMILES,F-actin modifier,MRP resist rev,VCAM1 TNFa inh,E-sel TNF inh,MRP-1 activ
O=C(NC1CCCC1)C(c1c[nH]c2ccccc12)N(C(=O)Cn1nnc(-c2ccc(Cl)cc2)n1)c1ccccc1 (stereo not given),0,-,0,-,11
CCOC(=O)c1ccc(S(=O)(=O)N2CCN(C(=O)c3nn(C)c(=O)c4ccccc34)CC2)cc1,-,-,-,0,-
COc1ccc(/C=N/Nc2nc(-c3ccc(Cl)cc3)cc(C(F)(F)F)n2)cc1OC,-,-,-,0,5.6
Clc1ccc(Nc2ccc(-n3ccnc3)nn2)cc1Cl,0,-,0,65,0
COc1cc(C2C(C#N)=C(N)Oc3c2oc(CO)cc3=O)cc(OC)c1OC (stereo not given),0,0,0,100,0
COc1cccc(C(=O)Nc2ccc(C3CC3(Cl)Cl)cc2)c1 (stereo not given),-,-,-,0,-
CCCn1c2c(c(O)c(C(=O)Nc3nccs3)c1=O)CCCC2,0,0,0,-,0
CCNc1nc(NCC)nc(SCCOC(=O)Nc2ccc(Cl)cc2Cl)n1,-,-,-,0,0
Nc1ccc(Br)cc1-c1nc2ccccc2[nH]c1=O,-,-,-,100,-
Cc1ccccc1Cn1nc(C)c(NC(=O)c2cc(-c3cccs3)on2)c1C,0,-,91,-,0
COc1ccccc1NC(=O)c1sc2nc(-c3ccco3)ccc2c1N,0,0,-,0,8.3
COc1cccc(N2CCN(c3ncnc4c3[nH]c3ccccc34)CC2C)c1 (stereo not given),-,-,-,0,0
CC(Sc1nc(N)cc(=O)[nH]1)C(=O)NC1CCCCC1 (stereo not given),0,0,94,0,0
CN(C)CCNC(=O)/C(=C/c1ccc(-c2ccc(Cl)cc2)o1)NC(=O)c1ccccc1,-,-,-,94,0
Nc1c(C(=O)NCC2CCCO2)sc2nc3c(c(-c4ccco4)c12)CC/C3=C\c1ccco1 (stereo not given),-,-,-,-,0
Cc1noc(C)c1S(=O)(=O)N1CCCCC1,-,0,0,0,0
O=C(NCc1cccs1)C(=O)NCC1OCCCN1S(=O)(=O)c1ccccc1 (stereo not given),-,-,-,-,0
Cc1ccc(OCCN2CCN(C(=O)CCC(=O)Nc3nnc(C)s3)CC2)cc1,0,0,0,0,7.8
Cc1ccc(S(=O)(=O)Nc2ccc(Cl)cc2C(=O)c2ccc(F)cc2)cc1,-,-,-,0,0
O=C(COc1ccccc1Cl)N1CCN(c2ccc([N+](=O)[O-])c(N3CCOCC3)c2)CC1,0,-,0,0,0
OC1(c2ccc(OC(F)F)cc2)CSC(=Nc2cccnc2)N1C1CC1 (stereo not given),0,0,0,0,0
COc1ccc(C2=CSC3=C(C(=O)c4cccc(S(=O)(=O)N(C)C)c4)CCN23)cc1,-,0,0,0,0
CCN1CCN(S(=O)(=O)c2ccc(Br)s2)CC1,0,0,0,0,0
Cc1ccc(/C=C2\SC(N)=NC2=O)s1,-,-,-,95,0
O=C(/C(C=Nc1ccc(F)cc1)=C(/O)c1ccco1)C(F)(F)F,-,-,-,-,0
SMILES,F-actin modifier,MRP resist rev,VCAM1 TNFa inh,E-sel TNF inh,MRP-1 activ
CCCCOC(=O)Nc1ccc(C(C)C)cc1,0,0,0,0,6.0
CN(C)S(=O)(=O)c1cccc(NC(=O)Cn2cnc3ccccc3c2=O)c1,0,0,0,0,0
CC(=O)c1nnn(-c2nc(N)nc(N(c3ccccc3)c3ccccc3)n2)c1C,0,0,0,61,0
COc1ccccc1N(Cc1ccccc1)S(=O)(=O)c1cccc(C(=O)Nc2ccc(C(C)=O)cc2)c1,-,-,-,65,0
COc1ccc(C2CC(c3ccccc3)=NN2C(=O)COC(=O)c2cccnc2)cc1 (stereo not given),-,-,-,0,0
Cc1ccc(OCCN2CCN(C(=O)CCC(=O)Nc3nnc(C(C)C)s3)CC2)cc1,0,0,0,0,0
CC(C)Cn1c2c(c(O)c(C(=O)Nc3nccs3)c1=O)CCCC2,0,0,0,0,5.7
CCc1noc(C)c1C(=O)Nc1nc(-c2cc(C)ccc2C)c(C)s1,0,-,0,0,5.5
Oc1ccccc1Nc1nc(NCC2CCCO2)c2ccccc2n1 (stereo not given),0,0,0,65,0
COc1cc(Cl)ccc1NC(=O)COc1ccccc1C(=O)N1CCN(c2ccc(O)cc2)CC1,0,0,0,-,0
CC(C)C(=O)Nc1ccc(C(=O)NNC(=O)NC2CCCCC2)cc1,0,-,36,0,0
CCSc1nc2ccccc2n1CC(N)=O,0,0,0,0,0
O=C(NCc1ccccn1)c1cc(-c2ccccc2)nc2ccccc12,-,-,-,-,0
CCOC(=O)c1c(=O)n(O)c2ccc(OC)cc2[n+]1[O-],0,0,0,0,0
